# Source: PubChem BioAssay (NCATS)
# Records with an inconclusive call do not appear. A call without a number means that no potency is given here. The source made the active and inactive calls. The call rests on the fitted dose curve; in most records, active means well fitted inhibition curve with a large enough effect; inconclusive means small, poorly fitted or top-dose-only effect; inactive means flat fitted curve, though single readings scatter.
# Biological target: Luciferin 4-monooxygenase (Photinus pyralis) (UniProt P08659)
# Test: Biochemical firefly luciferase enzyme assay for NPC (AID 624030); further: nearly all actives have a fitted effect of over 70% in size
# Conditions: purified P. pyralis luciferase, luminescence, 5 min; series mostly up to 58.6 µM
# Text: Charcot-Marie-Tooth-Association [CMTA] National Center for Advancing Translational Sciences [NCATS] Charcot-Marie-Tooth (CMT) disease was first characterized by Jean-Martin Charcot and Pierre Marie in France and, independently, by Howard Henry Tooth in England in 1886. CMT is one of the most common inherited neurological diseases, affecting approximately 1 in 2,500 Americans. […] The most prevalent type of CMT is known as CMT1A and caused by a duplication of the PMP22 gene which leads to over-expression of this protein. PMP22 is a glycosylated intrinsic membrane protein accounting for 2-5% of the myelin protein content, and its over-expression results in demyelination and subsequently axonal loss. A pair of cellular transcription-based assays was developed in the S16 rat Schwann cell lines (Hai, M., et al., 2002) stably transfected with orthogonal reporters - firefly luciferase (Fluc) and beta-lactamase (beta-Lac) - whose expression is driven by an intronic regulatory element of the PMP22 gene (Jones, E.A., et al., 2011) to recapitulate endogenous expression of PMP22. A comprehensive library of approved drugs, the NCGC Pharmaceutical Collection (Huang, R., et al., 2011), was screened in the cross-validating platform of the orthogonal reporter assays to identify drug modulators inhibitory towards PMP22 expression. A set of counter-screens was devised to address non-specific activity of the library. An ATP-dependent CellTiter-Glo assay (developed by Promega Corp) was utilized to control cell viability. In addition, biochemical Fluc enzyme assay was performed to assess direct inhibition of the Fluc enzymatic activity. References Hai, M., Muja, N., DeVries, G.H., Quarles, R.H. and Patel, P.I. Comparative analysis of Schwann cell lines as model systems for myelin gene transcription studies. J Neurosci Res, 2002. 69(4): pp 497-508 Huang, R., Southall, N., Wang, Y., Yasgar A., Shinn P., Jadhav, A. , Nguyen, D.-T. and Austin, C.P., The NCGC pharmaceutical collection: a comprehensive resource of clinically approved drugs enabling repurposing and chemical genomics. Sci Transl Med, 2011. 3(80): p. 80ps16.
# Compounds were transferred to the plates in 23nl, and one microliter/well luciferase enzyme-buffer solution (10 nM P. pyralis luciferase and 50 mM Tris Acetate final concentrations) was dispensed yielding a final reaction volume of […]. Luciferase luminescence was measured by a ViewLux plate reader within 5 minutes of enzyme-buffer addition. The % activity was determined by normalizing to the average readings of PTC124 (a positive control) relative to DMSO (0% Activity). The concentration-effect curves were then classified based on curve quality (r2), response magnitude and degree of measured activity.
# Potency means the concentration at half of the fitted maximal effect.
# Sequence of Luciferin 4-monooxygenase (Photinus pyralis) (P08659 whole entry, looked up): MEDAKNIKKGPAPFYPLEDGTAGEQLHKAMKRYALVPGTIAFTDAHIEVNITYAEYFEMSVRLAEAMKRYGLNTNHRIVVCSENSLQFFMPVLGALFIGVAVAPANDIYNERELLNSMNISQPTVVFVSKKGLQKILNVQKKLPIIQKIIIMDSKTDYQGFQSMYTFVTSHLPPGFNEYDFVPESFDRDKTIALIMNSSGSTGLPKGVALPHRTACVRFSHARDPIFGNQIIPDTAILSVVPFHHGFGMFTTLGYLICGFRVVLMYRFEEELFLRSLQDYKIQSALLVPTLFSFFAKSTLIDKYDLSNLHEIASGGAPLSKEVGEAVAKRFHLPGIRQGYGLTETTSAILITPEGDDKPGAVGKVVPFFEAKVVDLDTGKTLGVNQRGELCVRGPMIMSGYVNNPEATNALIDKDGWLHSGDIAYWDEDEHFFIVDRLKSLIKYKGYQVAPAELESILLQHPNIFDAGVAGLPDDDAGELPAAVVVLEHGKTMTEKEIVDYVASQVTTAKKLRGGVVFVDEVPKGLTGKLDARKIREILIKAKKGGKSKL
row,Structure (SMILES),Potency
1,O=c1[nH]c(=O)n(C2C[C@H](O)[C@@H](CO)O2)cc1C(F)(F)F (stereo not given in full),inactive
2,Nc1nc(Cl)nc2c1ncn2[C@@H]1O[C@H](CO)[C@H](O)C1F (stereo not given in full),inactive
3,CCCCC/C(C=O)=C/c1ccccc1,inactive
4,C[C@]12CC[C@@H]3c4ccc(O)cc4CC[C@H]3[C@@H]1CCC2OC(=O)CCC1CCCC1 (stereo not given in full),inactive
5,CCOC(=O)C(CCc1ccccc1)NC(C)C(=O)N1Cc2cc(OC)c(OC)cc2CC1C(=O)O (stereo not given),inactive
6,O=C(O)C[CH2][Ge](=[O])[O][Ge](=[O])[CH2]CC(=O)O,inactive
7,CC(=O)OCC(=O)[C@@]1(O)CCC2C3C[C@H](C)C4=CC(=O)C=CC4(C)C3C(O)CC21C (stereo not given in full),inactive
8,Cc1ccc(Nc2ncccc2C(=O)O)cc1C,11.4 µM (active)
9,CCN1CCN(C(=O)NC(C(=O)NC2C(=O)N3C(C(=O)O)=C(CSc4nnnn4C)CSC23)c2ccc(O)cc2)C(=O)C1=O (stereo not given),inactive
10,COc1cccc2c1C(=O)c1c(O)c3c(c(O)c1C2=O)C[C@@](O)(C(=O)CO)C[C@@H]3OC1CC(N)C(O)C(C)O1 (stereo not given in full),inactive
11,C=C(NCc1ccccc1)c1ccccc1O,inactive
12,CC(C)(C)NC[C@H](O)CSc1nc(-c2ccc(C(N)=O)s2)cs1,inactive
13,CC1(C)OC[C@@H]2O[C@@]3(C(=O)O)OC(C)(C)O[C@@H]3[C@@H]2O1,inactive
14,CC(=O)OC1C([N+]2(C)CCCCC2)C[C@H]2C3CC[C@H]4C[C@H](OC(C)=O)C([N+]5(C)CCCCC5)CC4(C)C3CCC12C (stereo not given in full),inactive
15,Cc1cn([C@H]2CC(F)[C@@H](CO)O2)c(=O)[nH]c1=O (stereo not given in full),inactive
16,CC(=O)N1CC(O)CC1C(=O)O (stereo not given),inactive
17,C=CCN1CC(C(=O)N(CCCN(C)C)C(=O)NCC)CC2c3cccc4[nH]cc(c34)CC21 (stereo not given),inactive
18,CC(CN1CC(=O)NC(=O)C1)N1CC(=O)NC(=O)C1 (stereo not given),inactive
19,OCC1O[C@H](Oc2ccc(O)cc2)C(O)C(O)C1O (stereo not given in full),inactive
20,CCCCN1CC(O)C(O)C(O)C1CO (stereo not given),inactive

row,Structure (SMILES),Potency
1,CN[C@H](C)CCC=C(C)C,inactive
2,Nc1nc2[nH]cc(CCc3ccc(C(=O)NC(CCC(=O)O)C(=O)O)cc3)c2c(=O)[nH]1 (stereo not given),inactive
3,CCN(CC)CCOCCOC(=O)C(CC)(CC)c1ccccc1 (tested in a mixture with another compound),inactive
4,Nc1ncn(C2C[C@H](O)[C@@H](CO)O2)c(=O)n1 (stereo not given in full),inactive
5,NC(=O)OC[C@@H]1[C@H](NC(=O)/C(=N/OCC(=O)O)c2csc(N)n2)C(=O)N1S(=O)(=O)O,inactive
6,COC(c1ccccc1)(c1ccccc1)C(Oc1nc(C)cc(C)n1)C(=O)O (stereo not given),inactive
7,CCCCCOC(=O)Nc1nc(=O)n(C2O[C@H](C)[C@@H](O)[C@@H]2O)cc1F (stereo not given in full),inactive
8,CC(CCC(=O)O)C1CCC2C3C(=O)C[C@@H]4CC(=O)CC[C@@]4(C)C3CC(=O)[C@]12C (stereo not given in full),inactive
9,C#C[C@]1(O)CC[C@H]2[C@H]3[C@H](CC[C@@]21C)C1=C(CC(=O)CC1)C[C@@H]3C,inactive
10,CC1(C)SC2C(NC(=O)C(C(=O)O)c3ccccc3)C(=O)N2C1C(=O)O (stereo not given),inactive
11,OCC1OC(O)C(O)C(O)C1O (stereo not given),inactive
12,C=C1N[C@]2(C(=O)COC(C)=O)[C@@H](C[C@H]3[C@@H]4CCC5=CC(=O)C=C[C@]5(C)[C@H]4[C@@H](O)C[C@@]32C)O1,inactive
13,CC1CCC(O)C/C1=C\C=C1/CCCC2(C)C1CCC2C(C)/C=C/C(C)C(C)C (stereo not given),inactive
14,CCOc1ccccc1O[C@@H](c1ccccc1)[C@@H]1CNCCO1,inactive
15,CO/N=C(/C(=O)N[C@@H]1C(=O)N2C(C(=O)O)=C(CSc3cnns3)CS[C@H]12)c1csc(N)n1,inactive
16,Cc1cc2nc3c(=O)[nH]c(=O)nc-3n(CC(O)C(O)C(O)COP(=O)(O)O)c2cc1C (stereo not given),inactive
17,Cc1cc(C(C)(C)CC(C)(C)C)ccc1OCCOCC[N+](C)(C)Cc1ccccc1,inactive
18,O=C(NC(CO)C(O)c1ccc([N+](=O)[O-])cc1)C(Cl)Cl (stereo not given),inactive
19,CCCCCCCCCCCCCCCC(=O)OCC(COP(=O)(O)OCC[N+](C)(C)C)OC(=O)CCCCCCCCCCCCCCC (stereo not given),inactive
20,OCC1O[C@H](O[C@H]2C(O)C(O)C(O)O[C@@H]2CO)C(O)C(O)C1O (stereo not given in full),inactive
